In PubChem BioAssay AID652126 (The Scripps Research Institute Molecular Screening Center, 2013) one finds activation data, which are given here for 93 compounds.

Screen size: about 370,000 compounds; about 3,700 (1%) were called active.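 How the source made its calls: active means activation above the mean over all tested compounds plus 3 SD (cut at about 0.9% in these data); inactive means the rest.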 This excerpt belongs to a sample that is enriched for actives.

The test concerns Nuclear hormone receptor DAF-12 (Strongyloides stercoralis). In words: ssDAF-12 driven luciferase reporter activation – cell-based, luminescence, HEK293, GRIP1 co-expression, lit1-tk-luc, primary screen (AID 652126).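 Further: 0% = DMSO-only wells and 100% = 3 µM delta7-dafachronic acid wells.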 The following applies: HEK293 ssDAF-12/GRIP1 lit1-tk-luc reporter, at 6.8 µM, stronger effect = higher value, % of 3 µM dafachronic acid response.
As for `O=C(NCCCc1ccccc1)c1cc(COc2c(F)cccc2F)on1`, the activation is -0.16% (inactive). As to `N/C(=N\OC(=O)Nc1ccccc1)c1ccno1`, the activation is 5.22% (active). In the case of `O=C(N1CCOCC1)N1CC[C@H]2[C@H](CCCN2Cc2ccc(F)cc2)C1`, the activation was -1.48% (inactive). For `CSc1nc(C)nc(C2CC2)c1C#N`, the activation was -1.49% (inactive). For `Cc1cc(OC(=O)c2ccccc2Cl)ccc1N1C(=O)CCC1=O` the value was -1.58% (inactive). For the compound `Cc1ccc(SCCC(=O)NCc2ccccn2)cc1`, the activation is -1.21% (inactive). Take `COC(=O)[C@]12C[C@H](CC(=O)NCc3ccccc3)C(=O)N(Cc3ccccc3)C1=C[C@H](COCc1ccccc1)O[C@@H]2C`: the activation is -1.73% (inactive).

Turning to `COc1ccc(C2=Nc3cc(C)ccc3OC2)cc1`, the activation was 1.43% (active). For `Cn1c(NCc2cccnc2)nc2cc(-c3ccc(F)cc3)sc2c1=O` the value was -1.06% (inactive).

Turning to `COc1c(N2CCN(C(=S)Nc3ccccc3F)C(C)C2)c(F)cc2c(=O)c(C(=O)O)cn(C3CC3)c12` (stereo not drawn), the activation was -0.28% (inactive). For `CCCn1nc(C(=O)NNC(=O)CSCC(=O)Nc2cc(C)on2)c2ccccc2c1=O` the value was -0.87% (inactive); for `Cc1ccc(Cn2cc(COC(=O)N(C)Cc3ccccc3)nn2)cc1`, -0.46% (inactive); for `OCCC1CN(Cc2cccn2-c2nccs2)CCN1CCc1ccccc1` (stereo not drawn), 1.5% (active).

Regarding `CCC(=O)N1CCC(C(N)=O)(N2CCCCC2)CC1`, the activation is -1.29% (inactive).

On to `O=C1CC[C@@]23CCCN2C(=O)CCC[C@H]3[C@H]1Cc1ccccc1`, for which the activation is -1.31% (inactive). For the compound `O=C(CN(C(=O)CCC(=O)Nc1nccs1)c1ccc(F)cc1)NCc1ccc2c(c1)OCO2`, the activation is -0.97% (inactive). As to `CC1=C(N2CCN(c3ncccn3)CC2)CCC1=O`, the activation is -1.32% (inactive).

For `COCC(=O)N1CCc2ccc(NC(=O)c3ccccc3Cl)cc2C1`, the activation was -1.31% (inactive). In the case of `COc1ccc(C(=O)Nc2ccnn2C2CCN(Cc3ccncc3)CC2)cc1`, the activation was -0.78% (inactive).

As for `Cc1nc2ccccc2n1CC(O)c1ccccc1` (stereo not drawn), the activation was -1.14% (inactive).

`O=C(NC1CCC1)c1ccc(C#Cc2cccc(F)c2)c[n+]1[O-]`: the activation was -1.07% (inactive).

Turning to `O=C(COc1ccccc1Cl)Nc1ccc(C(=O)c2ccc(C(=O)O)cc2)cc1`, the activation was -1.01% (inactive). For `FC(F)(F)c1ccccc1Cc1c(-c2ccccc2)nc2c3ccccc3ccn12`, the activation is -0.19% (inactive). For `CCC(=O)Nc1ccc2c(c1)C(=O)N(C)[C@@H]1CC[C@@H](CC(=O)NCCc3ccccc3)O[C@H]1CO2` the value was -0.55% (inactive). Take `Cc1nnsc1C(=O)NCc1c(F)cccc1Cl`: the activation was -0.35% (inactive). For `O=S(=O)(c1ccc2c(c1)OCCCO2)N1CCN(S(=O)(=O)c2c(F)cccc2F)CC1`, the activation is -0.38% (inactive). For `CCOC(=O)[C@]12CCCC=C1N(CCCOC)C(=O)[C@@H]2CC(=O)N1CCOCC1` the value was -1.03% (inactive); for `CS(=O)(=O)N(CC(=O)N/N=C/c1ccccn1)c1ccc(Oc2ccccc2)cc1`, -0.77% (inactive).

As for `O=S1(=O)c2ccc(Br)cc2OC[C@H](Cc2ccccc2)N1Cc1cn(Cc2ccccc2)nn1`, the activation is -1% (inactive). For `CCOC(=O)c1c(CC(C)C)csc1/N=C/C1=C(O)CCCC1=O` the value was -1.42% (inactive); for `Cc1cc(NC(=O)CSCc2ccccc2C)no1`, -1.6% (inactive); for `c1cnc(N2CCN(c3ccc4ccccc4n3)CC2)nc1`, 1.77% (active).

Regarding `Cc1ccc(C(=O)N/N=C/c2sc(=O)n(Cc3cccc(C(=O)O)c3)c2Cl)cc1`, the activation was 0.05% (inactive).

`CCOc1ccc2c(c1)C(c1ccc(C)cc1)=NNC(c1ccc(C)cc1)=N2`: the activation was -0.66% (inactive). Regarding `Cn1c(=NC(=O)c2ccco2)sc2cccc(F)c21`, the activation is 2.16% (active).

As to `Cc1ccc(-n2c(COc3ccccc3)nnc2SCC(=O)Nc2ccc3c(c2)OCCO3)cc1`, the activation is -1.43% (inactive). For `O=C(OCc1cn(-c2ccc(Cl)c(Cl)c2)nn1)c1ccccc1Cl`, the activation is -1.04% (inactive). With `Cc1cc(NS(=O)(=O)c2ccc(NC(=O)CSc3nnc(-c4ccc(C(C)(C)C)cc4)n3Cc3ccco3)cc2)nc(C)n1`, the activation was -1.29% (inactive). Next, `Cc1ccc(S(=O)(=O)Nc2nc3ccccc3nc2N2CCc3ccccc3C2)cc1`: 1.37% (active); `CCOC(=O)c1c(NC(=O)C2(C)Cc3ccccc3C(=O)O2)sc2c1CCCC2` (stereo not drawn): -1.31% (inactive); `O=C(C1CCN(S(=O)(=O)c2ccccc2)CC1)N1CCN(C2CCCCC2)CC1`: -1.32% (inactive). Take `CCC(C)(C)NC(=O)c1cc([N+](=O)[O-])ccc1N1CCCCC1`: the activation was -1.32% (inactive). With `CCOC(=O)C1CCN(S(=O)(=O)c2ccc3c(c2)N(C(C)=O)CCO3)CC1`, the activation was -1.19% (inactive). In the case of `COc1ccccc1C(=O)NCCC(=O)NC1=NCCS1`, the activation is -0.76% (inactive). With `CCOC(=O)C(=O)N(Cc1ccccc1)c1ccccc1C(=O)Nc1cc(OC)ccc1OC`, the activation was -1.83% (inactive).

`O=C(NCc1ccco1)C1CCCN(S(=O)(=O)c2ccc(Cl)s2)C1` (stereo not drawn): the activation was 0% (inactive).

Take `NNC(=O)C1CCCn2c1nc1sc3c(c1c2=O)CCCC3` (stereo not drawn): the activation was 1.14% (active). For `CN(C)c1ccc(NC(=O)NC2CCCCN(Cc3ccc(Cl)cc3)C2=O)cc1` (stereo not drawn) the value was -1.57% (inactive). Turning to `O=C(CSc1nnc(-c2ccccn2)n1-c1ccc(Cl)cc1)Nc1ccccc1-c1ccccc1`, the activation was -1.33% (inactive). Next, `NC(=O)c1c(NC(=O)c2ccccc2)sc2c1CCCC2`: 2.15% (active); `CCOC(=O)[C@]12CCCCC/C=C\1N(Cc1ccc(OC)cc1)C(=O)[C@H]2CC(=O)NCCCN1CCCC1=O`: -0.74% (inactive); `COc1ccccc1C(=O)NC1CCCCN(C(C)C)C1=O` (stereo not drawn): -0.64% (inactive). Regarding `CCOC(=O)/C=C/c1ccccc1O`, the activation is -1.38% (inactive). `C/C(=N\NC(=O)c1cccnc1)c1ccc(-n2ccnc2)cc1`: the activation was -1.15% (inactive).

Take `C=CCN(C(=O)[C@@H](CCCC)[C@@H](O)c1ccc(Cl)cc1)c1ccccc1`: the activation was -1.08% (inactive).

As for `Cc1ccc(NC(=O)COc2coc(CN3CCc4ccccc4C3)cc2=O)cc1Cl`, the activation was -1.76% (inactive). `COc1ccc(Nc2nc(-c3ccccc3)cs2)cc1`: the activation was 4.09% (active). Take `CCC(C)[C@@H](C(=O)OC)N(CCc1cn(Cc2ccccc2)nn1)S(=O)(=O)c1ccccc1Br` (stereo partly drawn): the activation is -1.79% (inactive). For the compound `CC1CCN(c2ccc(S(=O)(=O)Nc3cc(C(=O)O)cc(C(=O)O)c3)cc2[N+](=O)[O-])CC1`, the activation was -1.44% (inactive).

Take `CC(C)(C)c1ccc(C(=O)Nc2cc(Cl)c(Br)cc2C(=O)O)cc1`: the activation was -1.31% (inactive).

With `O=C(CCCCCN1C(=O)C2C3C=CC(C3)C2C1=O)Nc1ccccn1` (stereo not drawn), the activation is -1.93% (inactive). As to `CCCCOCCCNC(=O)C[C@H]1C[C@@]2(C(=O)OC)C(=C[C@H](C(C)(C)C)O[C@@H]2C)N(CCc2ccc(OC)c(OC)c2)C1=O`, the activation was -1.19% (inactive). For `O=C(O/N=C(/c1ccccc1)c1ccncc1)c1ccccc1[N+](=O)[O-]`, the activation was -0.74% (inactive). `O=C(Nc1cccc(Cl)c1)c1cncn1-c1ccc(F)cc1`: the activation was -1.04% (inactive). With `CCOC(=O)c1ccn(S(=O)(=O)c2ccc(C)cc2)c1-c1ccccc1`, the activation is -1.27% (inactive). In the case of `NC1=NN(c2cccc(C(=O)O)c2)C(=O)C1`, the activation is 0.3% (inactive). Regarding `COc1ccccc1OCc1nc2ccccc2s1`, the activation is 2.57% (active). Regarding `Cc1ccc(S(=O)(=O)N2[C@@H](c3cccc(Cl)c3)C(C(=O)O)=CC[C@H]2c2ccc(Cl)c(Cl)c2)cc1`, the activation was -1.12% (inactive). Regarding `CCOC(=O)N1CCN(C(=O)C[C@H]2C[C@@]3(C(=O)OC)C(=C[C@H](C(C)(C)C)O[C@@H]3C)N(Cc3ccc(Cl)cc3Cl)C2=O)CC1`, the activation was -1.86% (inactive). Regarding `Cc1cccc(-n2c(O)c(C=Nc3ccccc3N)c(=O)[nH]c2=O)c1`, the activation is 1.8% (active). For the compound `COc1ccc(C(=O)Nc2ccc(-n3nncc3C(C)(C)C)cc2)cc1`, the activation was -1.68% (inactive).

Consider `COc1ccc(NC(=O)C(c2ccncc2)n2c(=O)c(-c3cc4ccccc4[nH]3)nc3ccccc32)cc1` (stereo not drawn), for which the activation is 1.22% (active). For `O=C(c1cn2ccccc2n1)N1CCc2c([nH]c3ccccc23)C1c1ccccn1` (stereo not drawn), the activation is 0.91% (active). In the case of `O=C1CC[C@@H](COc2ccc3[nH]cc(-c4ccccc4)c3c2-c2ccccc2)N1`, the activation was -0.33% (inactive).

Regarding `Cc1ccc(S(=O)(=O)N2[C@@H](c3ccccc3F)C(C(=O)O)=CC[C@H]2c2ccc(Cl)cc2)cc1`, the activation is -1.05% (inactive). Take `CCC(=O)c1c(CC)c2n3c1=CC[C@H]3CC(Br)C=2` (stereo partly drawn): the activation is -1.9% (inactive). On to `CCc1ccc2oc(-c3ccc(N)cc3)nc2c1`, for which the activation was 1.77% (active). For `CC(C)(C)OC(=O)NCCc1ccccc1/C=C/S(=O)(=O)NCc1ccc(F)cc1`, the activation is -0.76% (inactive). For `O=C(Nc1ccccc1C(=O)N1CCOCC1)c1ccc(Cl)cc1`, the activation was -1.32% (inactive).

With `Fc1ccc2nc(-c3ccccc3)nc(SCc3nnc(-c4ccccc4)o3)c2c1`, the activation is 1.48% (active). With `O=C(NC(=S)Nc1cccc2c(O)cccc12)c1cccc(Br)c1`, the activation is -1.15% (inactive). For `COC(=O)c1cc(S(=O)(=O)N2CCN(C(=O)C3CCCO3)CC2)cn1C` (stereo not drawn) the value was -1.3% (inactive); for `Brc1ccccc1C1N=C(c2ccccc2)NO1` (stereo not drawn), 1.18% (active); for `N#CC(=C1SC=CS1)c1nc(-c2ccccc2)cs1`, 0.19% (inactive). Consider `CC(=O)Nc1ccc(OC[C@@H](O)CN2CCC(C(O)(c3ccccc3)c3ccccc3)CC2)cc1`, for which the activation is -0.46% (inactive). With `CCCC[C@H]1C2CC(OC(=O)NCc3ccccc3)C(C2)[C@H]2CCCCN21` (stereo partly drawn), the activation is -1.06% (inactive).

Take `Cc1ccc(NC(=O)CN2CCc3ccccc3C2)cc1C`: the activation is 1.3% (active). Regarding `COc1ccc(C#CCNCc2ccc(OC)cc2OC)cc1`, the activation was -1.38% (inactive). As for `CC(C)Cc1cc(C(=O)NCCc2ccccc2)no1`, the activation is 1.34% (active). As to `Cc1cc(Cl)ccc1NNC(=O)c1snnc1C`, the activation was 2.01% (active). For `Nn1c(SCC(=O)Nc2nccs2)nnc1-c1ccco1`, the activation is 0.9% (active). As for `CCCCNC(=O)C[C@H]1C(=O)N(Cc2ccc(OC)cc2)C2=CCCC[C@@]21C(=O)OCC`, the activation was -0.84% (inactive).

In the case of `COc1cccc(CNC(=O)CNS(=O)(=O)c2ccc3nc(C)sc3c2)c1OC`, the activation was -1.81% (inactive).
